In the library only some 21% were active in any assay of this set; here they are far more common.
TDP1 cell CPT – growth inhibition of DT40 Tdp1-/-;hTDP1 cells with camptothecin (screen for TDP1 inhibitors) | hit rate 12% among 420,000 | Potency, µM (highest dose often 46.2 µM), most hits filed as inhibitors | chicken DT40 Tdp1-/-;hTDP1 cells + 20 nM CPT, ATP luminescence, 48 h; also: nearly all actives have a fitted effect of over 55% in size
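Chicken DT40 Tdp1-/- cells complemented with human TDP1, 400 cells/well, exposed to compounds plus 20 nM camptothecin for at least 48 h at 37 C; viability read as ATP content by CellTiter-Glo luminescence.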
ClpP mod – qHTS Assay for Activators of ClpP; AID 651965, 2013; hit rate 1.9% among 340,000; Potency, µM (titrated, usually from 57.5 µM); ATP-dependent Clp protease proteolytic subunit (Bacillus subtilis (strain 168)), P80244; purified B. subtilis ClpP, FRET peptide cleavage, 20 min; active = well fitted falling curve with a large enough effect; inconclusive = small, poorly fitted or top-dose-only effect; inactive = no such curve, though single readings can be large or run the other way; also: the source files actives as falling curves though it sought activators and does not explain the sign; nearly all actives have a fitted effect of over 65% in size
Target sequence (P80244 whole entry, looked up): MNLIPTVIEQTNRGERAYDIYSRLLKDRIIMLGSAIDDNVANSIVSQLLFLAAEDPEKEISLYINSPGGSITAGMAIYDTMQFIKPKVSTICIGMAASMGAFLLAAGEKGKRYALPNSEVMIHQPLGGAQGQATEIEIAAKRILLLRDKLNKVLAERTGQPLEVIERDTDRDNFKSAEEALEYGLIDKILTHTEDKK
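ClpP 10 microg/mL final, pH 8 Tris/KCl buffer with BSA, glycerol, Tween-20; compound pinned in; FRET-FV substrate; RT 20 min; Ex320/Em430; ΔFRET vs ADEP 5.8 microM, DMSO, no enzyme.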
D3 antag – antagonists of human D3 dopamine receptor. hit rate 2.5% among 360,000. AID 652054. D3R cells, DiscoveRx beta-arrestin luminescence, antagonist mode; hits give low values. max response, negative = inhibition, %; in the data active = max response below about -50%; inconclusive = no clear call, values can overlap the other calls
Target sequence (P35462 whole entry, looked up): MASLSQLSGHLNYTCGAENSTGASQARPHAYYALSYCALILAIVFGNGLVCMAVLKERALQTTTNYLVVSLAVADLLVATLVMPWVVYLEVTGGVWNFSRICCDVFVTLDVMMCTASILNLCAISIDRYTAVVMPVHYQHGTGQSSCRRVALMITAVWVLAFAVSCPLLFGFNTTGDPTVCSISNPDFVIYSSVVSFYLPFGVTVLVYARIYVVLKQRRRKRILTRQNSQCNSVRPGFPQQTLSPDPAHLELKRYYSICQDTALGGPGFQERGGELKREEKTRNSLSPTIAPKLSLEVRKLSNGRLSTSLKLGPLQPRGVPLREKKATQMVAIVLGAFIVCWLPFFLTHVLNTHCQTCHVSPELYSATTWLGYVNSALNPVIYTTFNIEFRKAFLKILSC
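Cells expressing the human receptor were seeded at 1500 cells/well, incubated overnight at 37 degrees C in 5% CO2, then exposed to library compounds with dopamine controls for 90 minutes at 37 degrees C before luminescent detection.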
IL1B secr inh – inhibitors of inflammasome signaling (IL-1 beta secretion); THP-1 LPS/ATP IL-1B secretion, AlphaLISA, 16 h; hits give low values; activity change, % at 57.5 µM; hit rate 4.7% among 360,000; AID 743279; in the data active = activity change below about -50%; inconclusive = mostly about -30% to -49%
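THP-1 cells pretreated 1 hr with compounds (up to 57.5 uM final), then stimulated with LPS (250 ng/mL final) plus ATP (1.25 mM final); secreted IL-1B measured by AlphaLISA after 16 hr, decreased signal indicating inhibition.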
TDP1 cell noCPT – qHTS for Inhibitors of human tyrosyl-DNA phosphodiesterase 1 (TDP1): qHTS in cells in absence of CPT; hit rate 15% among 420,000; DT40 Tdp1-/- hTDP1 cells, no CPT, ATP luminescence, 48 h; Potency, µM (highest dose often 46.2 µM), hits mostly inhibitors; AID 686978, 2013; also: nearly all actives have a fitted effect of over 55% in size
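A cellular qHTS used chicken DT40 cells lacking endogenous Tdp1 but carrying stably transfected human TDP1. Compounds were applied without camptothecin, and cell growth kinetics were judged by ATP-dependent luminescence after ≥48 hr.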
DRD3 agonist – agonists of human D3 dopamine receptor | D3R DiscoveRx beta-arrestin cells, luminescence, 90 min | max activation, % | hit rate 0.58% among 410,000; in the data active = max activation above about 30%
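Cells at 1500/well, incubated overnight, then treated with pinned compounds (dopamine as control) for 90 min at 37 degrees C. DiscoveRx reagent added for 30 - 60 minutes at room temperature; luminescence read.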
Numbers stand for hits. Unless noted, calls follow the shape of the dose curve; as a rule, active = well fitted inhibition curve with a large enough effect; inconclusive = small, poorly fitted or top-dose-only effect; inactive = flat fitted curve, though single readings scatter.

How did Cn1cccc1/C=N/NC(N)=S do in these assays?
TDP1 cell CPT: inconclusive; D3 antag: inactive; IL1B secr inh: inactive; TDP1 cell noCPT: 21µM; DRD3 agonist: inactive

Results for COCCOC(=O)C1=C(C)NC(=O)NC1c1ccc(-c2cc(Cl)ccc2Cl)o1 (configuration not stated) ?
TDP1 cell CPT: inactive; D3 antag: inactive; IL1B secr inh: inactive; TDP1 cell noCPT: inactive; DRD3 agonist: inactive

How did COC(=O)c1cnn2c(C)c(Cc3c(C)cc(C)cc3C)c(C)nc12 do in these assays?
TDP1 cell CPT: inconclusive; ClpP mod: inactive; TDP1 cell noCPT: inactive; DRD3 agonist: inactive

How did O=C(Nc1cccc(-c2nc3ccccc3[nH]2)c1)c1cccc(NC(=O)c2ccco2)c1 do in these assays?
TDP1 cell CPT: 16µM; ClpP mod: inconclusive; D3 antag: inactive; IL1B secr inh: -95; TDP1 cell noCPT: 18µM; DRD3 agonist: inactive

What do the screens show for `COC(=O)CSC1=C(C#N)C(c2cccc(OC)c2)CC(=O)N1` (configuration not stated)?
TDP1 cell CPT: inconclusive; ClpP mod: inactive; D3 antag: inactive; IL1B secr inh: inactive; TDP1 cell noCPT: inconclusive; DRD3 agonist: inactive

What do the screens show for `O=C(Nc1cc(Br)ccc1O)c1cnn2c(C(F)F)cc(C3CC3)nc12`?
TDP1 cell CPT: inactive; D3 antag: inactive; IL1B secr inh: inactive; TDP1 cell noCPT: 16µM; DRD3 agonist: inactive

What do the screens show for `O=C(c1cnn2c1NC(c1ccc(Br)cc1)CC2C(F)(F)F)N1CCN2CCCC2C1` (configuration not stated)?
TDP1 cell CPT: 18.4µM; ClpP mod: inactive; D3 antag: inactive; IL1B secr inh: inactive; TDP1 cell noCPT: inconclusive; DRD3 agonist: inactive

Results for O=C(Cn1cnc2sc(-c3ccccc3)cc2c1=O)NCc1ccco1 ?
TDP1 cell CPT: 6.5µM; ClpP mod: inactive; D3 antag: inactive; IL1B secr inh: inactive; TDP1 cell noCPT: 5.8µM; DRD3 agonist: inactive

Results for COc1ccccc1Cc1c(-c2cccc(Cl)c2)nc2ccc(Br)cn12 ?
TDP1 cell CPT: 23µM; ClpP mod: inactive; D3 antag: -83; IL1B secr inh: inactive; TDP1 cell noCPT: 21µM; DRD3 agonist: inactive

Results for C=CCNC(=O)c1cc(Cl)cc(Cl)c1 ?
TDP1 cell CPT: inconclusive; D3 antag: inactive; IL1B secr inh: inactive; TDP1 cell noCPT: inconclusive; DRD3 agonist: inactive

What do the screens show for `CN(C)Cc1ccccc1-c1nccc(NC2CC2)n1`?
TDP1 cell CPT: inactive; TDP1 cell noCPT: inactive

Results for C=C(C)C1CC=C(CN2CCC(O)CC2)CC1 (configuration not stated) ?
TDP1 cell CPT: inactive; ClpP mod: inactive; D3 antag: inconclusive; IL1B secr inh: inactive; TDP1 cell noCPT: inactive; DRD3 agonist: inactive

How did N#Cc1ccc(Cl)cc1NC(=O)CSc1cccc[n+]1[O-] do in these assays?
TDP1 cell CPT: inconclusive; ClpP mod: inactive; D3 antag: inactive; IL1B secr inh: inactive; TDP1 cell noCPT: 23µM; DRD3 agonist: inactive

What do the screens show for `CCCCN(CCCC)C(=O)CSc1nnc(-c2cc(OC)c(OC)c(OC)c2)o1`?
TDP1 cell CPT: 18µM; ClpP mod: inactive; D3 antag: inactive; IL1B secr inh: -54; TDP1 cell noCPT: 14µM; DRD3 agonist: inactive

How did Cc1cccc(/C=N/NC(=O)c2cc(Br)ccc2OCc2ccccc2)n1 do in these assays?
TDP1 cell CPT: inconclusive; D3 antag: inactive; IL1B secr inh: inactive; TDP1 cell noCPT: 23.1µM; DRD3 agonist: inactive

How did Nc1c(N(CCC2=CCCCC2)C(=O)c2ccccc2F)c(=O)[nH]c(=O)n1Cc1ccccc1 do in these assays?
TDP1 cell CPT: inconclusive; ClpP mod: inactive; D3 antag: inactive; IL1B secr inh: inactive; TDP1 cell noCPT: inactive; DRD3 agonist: inactive

How did COc1ccccc1NC(=O)COc1ccc2c(c1)OCO2 do in these assays?
TDP1 cell CPT: inactive; ClpP mod: inactive; D3 antag: inactive; IL1B secr inh: inactive; TDP1 cell noCPT: inactive; DRD3 agonist: inactive

Results for Cc1cccn2cc(CNC(=O)CC3CCCC3)nc12 ?
TDP1 cell CPT: inactive; ClpP mod: 32µM; D3 antag: inconclusive; IL1B secr inh: inactive; TDP1 cell noCPT: inactive; DRD3 agonist: inactive

How did CC(C)(Oc1ccc(Cl)cc1)C(=O)NCCN1C(=O)S/C(=C/c2cccnc2)C1=O do in these assays?
TDP1 cell CPT: inconclusive; ClpP mod: inactive; D3 antag: inactive; IL1B secr inh: -91; TDP1 cell noCPT: inconclusive; DRD3 agonist: inactive

Results for CCN1CCc2c(sc(NC(=O)c3ccc(S(=O)(=O)N4CCCCCC4)cc3)c2C(=O)NC)C1 ?
TDP1 cell CPT: inconclusive; ClpP mod: inactive; D3 antag: inactive; IL1B secr inh: inactive; TDP1 cell noCPT: inconclusive; DRD3 agonist: inactive

What do the screens show for `COc1nc(NC(=O)c2ccc(F)cc2)nc(OC)c1-c1ccccc1`?
TDP1 cell CPT: inactive; D3 antag: inactive; IL1B secr inh: inactive; TDP1 cell noCPT: inactive; DRD3 agonist: inactive

How did CCNC(=S)Nc1nc2c(cc1C(=O)OCC)CCCC2 do in these assays?
TDP1 cell CPT: inconclusive; ClpP mod: inactive; D3 antag: inactive; IL1B secr inh: inactive; TDP1 cell noCPT: inconclusive; DRD3 agonist: inactive

What do the screens show for `O=C(Nc1ccc2c(c1)OCCO2)C1CCN(S(=O)(=O)c2cccs2)CC1`?
TDP1 cell CPT: inactive; ClpP mod: inactive; D3 antag: inactive; IL1B secr inh: inactive; TDP1 cell noCPT: inconclusive; DRD3 agonist: inactive

How did COC(=O)C(=Cc1ccccc1[N+](=O)[O-])C(=O)OC do in these assays?
TDP1 cell CPT: 8.2µM; ClpP mod: inactive; D3 antag: -57.8; IL1B secr inh: -65.5; TDP1 cell noCPT: 11.6µM; DRD3 agonist: inactive

What do the screens show for `CCOc1ccccc1N1CCN(Cc2ccco2)CC1`?
TDP1 cell CPT: inactive; ClpP mod: inactive; D3 antag: inactive; IL1B secr inh: inactive; TDP1 cell noCPT: inactive; DRD3 agonist: inactive

Results for CC(=O)Oc1cc(C)cc2oc(=O)cc(-c3ccccc3)c12 ?
TDP1 cell CPT: inactive; ClpP mod: inactive; D3 antag: inactive; IL1B secr inh: inactive; TDP1 cell noCPT: inconclusive; DRD3 agonist: inactive

How did CSCCC(c1nc2ccccc2[nH]1)n1c(=O)c(-c2cccnc2)nc2ccccc21 (configuration not stated) do in these assays?
TDP1 cell CPT: inactive; ClpP mod: inactive; D3 antag: inactive; IL1B secr inh: inconclusive; TDP1 cell noCPT: inactive; DRD3 agonist: inactive

What do the screens show for `Cn1c(=O)c2c(SCC(=O)N3CCc4ccccc43)nc(-c3cccc(F)c3)nc2n(C)c1=O`?
TDP1 cell CPT: inactive; ClpP mod: inactive; TDP1 cell noCPT: inactive; DRD3 agonist: inactive

Results for Cn1c2ccccc2c2nnc(SCCN3CCOCC3)nc21 ?
TDP1 cell CPT: inconclusive; ClpP mod: inactive; D3 antag: inactive; IL1B secr inh: inactive; TDP1 cell noCPT: inactive; DRD3 agonist: inactive

Results for CN(C)CCNc1ncnc2sc(-c3ccccc3)cc12 ?
TDP1 cell CPT: inconclusive; ClpP mod: inactive; D3 antag: inactive; IL1B secr inh: -72; TDP1 cell noCPT: 18µM; DRD3 agonist: inactive

Screening results (PubChem)
